Results as given in PubChem BioAssay (NCI).
“And” between values parts separate entries of the source, which are not always exact repeats. Equal entries are not always repeated. This is part of a sample that, as a whole, favours compounds with a hit. Of some 79,000 tested, about 15% had one in any assay. Some compounds were tested as several samples or in several runs, with calls that do not always agree. The source made the active and inactive calls. No stated cut-off is given here; in the data, active means growth inhibition above about 70%; inactive means the rest.

Assays:
[1] = NCI Yeast Anticancer Drug Screen. Data for the rad50 strain (AID 155);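 further: 0% = growth of vehicle-only cultures of the same strain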; conditions: S. cerevisiae rad50 strain growth inhibition, stronger effect = higher value
In short: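 Compounds were tested on a yeast strain with an engineered DNA damage repair alteration; the reported value is growth inhibition normalised to vehicle treatment.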

[2] = NCI Yeast Anticancer Drug Screen. Data for the mec2-1 strain (AID 157); conditions: S. cerevisiae mec2-1 strain, stronger effect = higher value
In short: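 Yeast mec2-1 mutant treated with compound. Readout: growth inhibition vs vehicle controls.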

[3] = NCI Yeast Anticancer Drug Screen. Data for the sgs1 mgt1 strain (AID 161);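 further: 0% = growth of cultures given vehicle only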; conditions: S. cerevisiae sgs1 mgt1 strain, stronger effect = higher value
In short: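 Inhibition of yeast growth, normalised to vehicle-treated controls, is reported for a strain bearing genetic alterations in DNA damage repair.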

[4] = NCI Yeast Anticancer Drug Screen. Data for the cln2 rad14 strain (AID 165);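 further: 0% = growth equal to vehicle treated cultures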; conditions: S. cerevisiae cln2 rad14 strain, stronger effect = higher value
In short: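 cln2 rad14 yeast strain; compound exposure; growth inhibition read vs vehicle controls.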

[5] = NCI Yeast Anticancer Drug Screen. Data for the bub3 strain (AID 167); conditions: S. cerevisiae bub3 mutant strain, stronger effect = higher value
In short: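 Growth of a checkpoint-deficient yeast mutant is measured after compound exposure. Values represent inhibition relative to vehicle.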

[6] = NCI Yeast Anticancer Drug Screen. Data for the mlh1 rad18 strain (AID 175); conditions: S. cerevisiae mlh1 rad18 strain growth inhibition, stronger effect = higher value
In short: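 Yeast w/ defined DNA-repair lesions; compound exposure; growth vs vehicle controls → % inhibition.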

[7] = at 5.0 µM (retest, dose inferred, filed as 0.5)
[8] = at 50.0 µM (retest, dose inferred, filed as 5.0)

Row | Compound | growth inhibition [1, 7] | growth inhibition [1, 8] | growth inhibition ([1]; at 50.0 µM) | growth inhibition [2, 7] | growth inhibition [2, 8] | growth inhibition ([2]; at 50.0 µM) | growth inhibition [3, 7] | growth inhibition [3, 8] | growth inhibition ([3]; at 50.0 µM) | growth inhibition [4, 7] | growth inhibition [4, 8] | growth inhibition ([4]; at 50.0 µM) | growth inhibition [5, 7] | growth inhibition [5, 8] | growth inhibition ([5]; at 50.0 µM) | growth inhibition [6, 7] | growth inhibition [6, 8] | growth inhibition ([6]; at 50.0 µM)
1 | ClCCN(CCCl)c1ccc(C2N(Cc3ccc(N(CCCl)CCCl)cc3Cl)CCCN2Cc2ccc(N(CCCl)CCCl)cc2Cl)cc1 | 2% (inactive) | 99% (active) | 96.2% (active) | -3% (inactive) | 99% (active) | 98.8% (active) | -1% (inactive) | 99% (active) | 97.5% (active) | -7% (inactive) | 99% (active) | 22.1% (inactive) | 1% (inactive) | 99% (active) | 37% (inactive) | 9% (inactive) | 99% (active) | 98.2% (active)
2 | CCCCCC(O)C1C(=O)OC(C)C(O)/C=C/C=C/C=C/C=C/C=C(\C)C(O)C(O)C(O)CC(O)CC(O)CC(O)CC(O)CC1O (configuration not stated) |  |  | -5.85% (inactive) and -8.05% (inactive) and -2.3% (inactive) |  |  | -36.5% (inactive) and -20% (inactive) and -0.45% (inactive) |  |  | -2.25% (inactive) and -8.45% (inactive) and -33% (inactive) |  |  | -14.2% (inactive) and -5% (inactive) and -4.05% (inactive) |  |  | -2.15% (inactive) and 4.5% (inactive) and 11% (inactive) |  |  | 17.9% (inactive) and -47.9% (inactive) and 0.55% (inactive)
3 | NC(CS)C(=O)O (configuration not stated) |  |  | -4.8% (inactive) and 31.9% (inactive) and -26% (inactive) |  |  | -7.5% (inactive) and -9.05% (inactive) and -3.1% (inactive) |  |  | -7.95% (inactive) and 28.4% (inactive) and -35.2% (inactive) |  |  | -0.4% (inactive) and 7.6% (inactive) and -1.55% (inactive) |  |  | -17.2% (inactive) and 25.6% (inactive) and -38.2% (inactive) |  |  | -8.1% (inactive) and 13.2% (inactive) and 1.75% (inactive)
4 | COc1cc2c(cc1OC)C13CCN4CC5=CCOC6CC(=O)N2C1C6C5CC43 (configuration not stated) (tested in a mixture with another compound) | -6% (inactive) | -24% (inactive) | 7.15% (inactive) [middle of 6 runs] | -2% (inactive) | 1% (inactive) |  | -13% (inactive) | -8% (inactive) |  | -3% (inactive) | 2% (inactive) |  | 0% (inactive) | -2% (inactive) | -1.4% (inactive) [middle of 6 runs] | -2% (inactive) | -4% (inactive) | 
5 | N#CC(C#N)=Cc1cccc([N+](=O)[O-])c1 | 42% (inactive) | 89% (active) | -15.1% (inactive) and 98.2% (active) | 29% (inactive) | 92% (active) | -11.1% (inactive) and 90.8% (active) |  |  |  | 1% (inactive) | 28% (inactive) | -4.8% (inactive) and 93.7% (active) |  |  |  | 33% (inactive) | 92% (active) | -27.9% (inactive) and 97.8% (active)
6 | [C](#Cc1ccccc1)[Hg][C]#Cc1ccccc1 |  |  |  | 94% (active) | 99% (active) | 98.8% (active) | 94% (active) | 100% (active) | 99% (active) | 26% (inactive) | 99% (active) | 84.9% (active) | 21% (inactive) | 99% (active) | 98.3% (active) | 24% (inactive) | 99% (active) | 98.8% (active)
7 | [Cl][Hg][CH2]CC1CC=CCC1 (configuration not stated) | 99% (active) | 99% (active) | 99.2% (active) | 100% (active) | 100% (active) | 99.5% (active) | 100% (active) | 99% (active) | 99.6% (active) |  |  |  | 99% (active) | 99% (active) | 99.6% (active) | 100% (active) | 100% (active) | 99.5% (active)
8 | C/C(=N\O)C(CN(C)C)C(c1ccccc1)c1c(O)c2ccccc2oc1=O (configuration not stated) | 25% (inactive) | 25% (inactive) | 76.5% (active) | 12% (inactive) | 12% (inactive) | 63.4% (inactive) |  |  |  |  |  |  | 12% (inactive) | 12% (inactive) | 74.7% (active) | 14% (inactive) | 14% (inactive) | 75.2% (active)
9 | NNc1n[nH]c(=S)n1N |  |  | 7.2% (inactive) and 1.8% (inactive) and 15.1% (inactive) |  |  | -5.4% (inactive) and 0.5% (inactive) and -6.15% (inactive) |  |  | 9.8% (inactive) and -4.35% (inactive) and 4.1% (inactive) |  |  | 8.7% (inactive) and 13% (inactive) and 5.85% (inactive) |  |  | 9.3% (inactive) and 17% (inactive) and 0.45% (inactive) |  |  | 17.6% (inactive) and -1.5% (inactive) and -1.65% (inactive)
10 | COC(=O)C(CCCN=C(N)N[N+](=O)[O-])NC(=O)c1ccc2c(c1O)C(=O)c1ccccc1C2=O (configuration not stated) | 8% (inactive) | 15% (inactive) | 71.6% (active) | 4% (inactive) | 11% (inactive) | 28.7% (inactive) |  |  |  | -4% (inactive) | 3% (inactive) | 47.9% (inactive) | 2% (inactive) | 5% (inactive) | 14.5% (inactive) | 5% (inactive) | 20% (inactive) | 66.2% (inactive)
11 | C[C@H]1CCC/C=C/[C@@H]2C[C@H](O)C[C@H]2[C@H](O)/C=C/C(=O)O1 | 5% (inactive) and 15% (inactive) | 98% (active) and 99% (active) |  | 10% (inactive) and 26% (inactive) | 99% (active) and 100% (active) |  | 13% (inactive) and 21% (inactive) | 99% (active) | 90.3% (active) and 5.45% (inactive) and 90.8% (active) | 7% (inactive) and 27% (inactive) | 99% (active) |  | 4% (inactive) and 31% (inactive) | 97% (active) and 98% (active) | 90.8% (active) and 1.65% (inactive) and 90.9% (active) | 17% (inactive) and 42% (inactive) | 99% (active) | 90.8% (active) and 13.7% (inactive) and 39% (inactive)
12 | Cc1ccc2c[c]1[Hg][CH2]COS2(=O)=O | 33% (inactive) | 98% (active) | 94.7% (active) | 16% (inactive) | 99% (active) | 98% (active) |  |  |  | 9% (inactive) | 98% (active) | 98.7% (active) | -2% (inactive) | 99% (active) | 99.2% (active) | 24% (inactive) | 97% (active) | 98.2% (active)
13 | NC(=O)c1ccc(N)nc1 | 5% (inactive) | 30% (inactive) | 20.9% (inactive) | -28% (inactive) | -14% (inactive) | -14% (inactive) | -13% (inactive) | 3% (inactive) | 19.4% (inactive) |  |  |  | -12% (inactive) | 12% (inactive) | 11.2% (inactive) | -10% (inactive) | 8% (inactive) | 7.75% (inactive)
14 | O=S(=O)(O)O |  |  |  |  |  |  |  |  |  |  |  |  |  |  |  |  |  | -10.7% (inactive) and 13.2% (inactive) and -10.6% (inactive)
15 | CC[C@@]1(O)CC(OC2CC(N3CCOCC3)C(O)C(C)O2)c2c(O)c3c(c(O)c2[C@H]1O)C(=O)c1cccc(O)c1C3=O (some centres not stated) | 96% (active) | 98% (active) | 59.3% (inactive) | 36% (inactive) | 99% (active) | 51.2% (inactive) |  |  |  | 31% (inactive) | 99% (active) | 97.3% (active) | 24% (inactive) | 99% (active) | 99% (active) | 52% (inactive) | 98% (active) | 51.1% (inactive)
16 | CCOP(=O)(O)C(Nc1ccc(N=Nc2ccccc2)cc1)c1cccc(C(Nc2ccc(N=Nc3ccccc3)cc2)P(=O)(O)OCC)c1 (configuration not stated) | 10% (inactive) | 29% (inactive) | 49.4% (inactive) | 0% (inactive) | 46% (inactive) | 47.6% (inactive) | 5% (inactive) | 8% (inactive) | 46.3% (inactive) |  |  |  | 4% (inactive) | 35% (inactive) | 42.5% (inactive) | 7% (inactive) | 42% (inactive) | 47.9% (inactive)
17 | NC(c1ccccc1)C(O)c1ccccc1 (configuration not stated) |  |  | 2.1% (inactive) [middle of 4 runs] |  |  | 3.2% (inactive) [middle of 4 runs] |  |  | 10.7% (inactive) [middle of 4 runs] |  |  |  |  |  |  |  |  | -10.7% (inactive) [middle of 4 runs]
18 | CC(CCS(C)(=O)=O)([N+](=O)[O-])[N+](=O)[O-] | 48% (inactive) | 99% (active) | 55.2% (inactive) | 16% (inactive) | 99% (active) | 55% (inactive) | 28% (inactive) | 99% (active) | 52.6% (inactive) |  |  |  | 27% (inactive) | 99% (active) | 99% (active) | 24% (inactive) | 100% (active) | 98.3% (active)
19 | C/C=C(\C)C(=O)OC1C(C)=C2C(C1OC(=O)CCCCC)C(C)(OC(C)=O)CC(OC(=O)CCC)C1(O)C2OC(=O)C1(C)O (configuration not stated) | 26% (inactive) | 85% (active) | 77.6% (active) | 15% (inactive) | 86% (active) | 83.5% (active) | 20% (inactive) | 91% (active) | 74.8% (active) | 34% (inactive) | 95% (active) | 82.6% (active) | 17% (inactive) | 92% (active) | 73.4% (active) | 34% (inactive) | 87% (active) | 67.6% (inactive)
20 | CC(=O)OC1CCC2(C)C3CCC4(C)C(OC(=O)c5ccccc5)CCC4C3CC(Br)C2(O)C1 (configuration not stated) |  |  |  | 27% (inactive) | 39% (inactive) | 87.9% (active) | 44% (inactive) | 64% (inactive) | 89.5% (active) | 40% (inactive) | 44% (inactive) | 90.8% (active) | 45% (inactive) | 56% (inactive) | 86.8% (active) | 42% (inactive) | 56% (inactive) | 85.7% (active)
21 | Cc1cc(N(CCCl)CCCl)ccc1CN1CCCN(Cc2ccc(N(CCCl)CCCl)cc2C)C1c1ccc(N(CCCl)CCCl)cc1C | 4% (inactive) | 98% (active) | 98% (active) | -2% (inactive) | 99% (active) | 98% (active) | 2% (inactive) | 99% (active) | 98.8% (active) |  |  |  | 7% (inactive) | 99% (active) | 97.7% (active) | 21% (inactive) | 98% (active) | 98.6% (active)
22 | CC(=O)NC1C(S[As](C)C)OC(COC(C)=O)C(OC(C)=O)C1OC(C)=O (configuration not stated) | 59% (inactive) | 98% (active) | 91% (active) | 18% (inactive) | 95% (active) | 92.4% (active) |  |  |  | 12% (inactive) | 73% (active) | 88.7% (active) | 55% (inactive) | 98% (active) | 86.1% (active) | 44% (inactive) | 98% (active) | 89.5% (active)
